Assay results: ChEMBL document CHEMBL4513216, “Probing the Open Global Health Chemical Diversity Library for Multistage-Active Starting Points for Next-Generation Antimalarials” (ACS Infect Dis, 2020)
Screen size: about 65,000 compounds; about 2,100 (3.2%) showed an effect of 50% or more. The median lay at about -52%. The sample holds strong results, similar compounds and a random draw of the others, so the mix is not that of the screen.

Test system: Plasmodium falciparum
Assay: Screen against P. falciparum Asexual Blood Stage (ABS), at 5uM
Assay type: functional, Dd2
Conditions: tested at 5 uM

| Compound | INHIBITION [%] |
| --- | --- |
| CCN1CCN(c2ccccc2NC(=O)N(C)C2CCSC2)CC1 (centres undefined) | 37.6 |
| COc1cc(C(=O)N2CCCC(n3ccnc3)C2)cc2c1OCCO2 (centres undefined) | -16.1 |
| O=C(CCn1cccn1)NCC(c1cccs1)N1CCOCC1 (centres undefined) | -64.1 |
| NCCn1nc(C2CCN(C(=O)Cc3ccccc3)C2)c2nccnc21 (centres undefined) | -28.7 |
| Cc1cc(N2CCN(C(=O)c3cc(Cl)c[nH]3)CC2)nc(N)n1 | 69.8 |
| COCCC(=O)N1CCCC2(CCC(=O)N2CCOC)CC1 (centres undefined) | -122 |
| CCc1c(C)sc2ncnc(N3C[C@H](O)[C@@H](N4CCCC4)C3)c12 | 62 |
| Cc1noc(-c2ccnc(Oc3ccc(CN4CCCC4)cc3C)c2)n1 | 53.3 |
| Cc1nc2ccccc2nc1CN1CCCC(Cn2cncn2)C1 (centres undefined) | -96.3 |
| CCCn1ccc(C(=O)Nc2ccc3c(c2)C(C)(C)C(=O)N3C)n1 | -3.4 |
| Cc1cnc(N2CCc3c(c(COc4cncnc4)nn3C)C2)nc1 | -95 |
| CN(C)CCN1CCCC12CCN(C(=O)c1ccoc1)CC2 | -39 |
| Cc1nnc(-c2cccc(N3CCC(NC(C)CC(C)C)CC3)c2)s1 (centres undefined) | -15.1 |
| COc1ccc(C[C@H]2CN(c3nnc(C)s3)CC[C@@H]2OC)cc1 | -16 |
| Cc1cccn2cc(CN3CCCC(O)C3)nc12 (centres undefined) | -34.8 |
| CCOc1ccc(N2CCCN=C2NC(=O)c2cccc(C)c2)cc1 | -77.5 |
| COc1ccc(C(=O)N2Cc3cc(C)ccc3OCC2CN(C)C)cc1 (centres undefined) | 17.9 |
| Cn1nc(CN2CCCC2)c2c1CN(CC1CC1)CC2 | -16.8 |
| O=C(NC1CCCC1)O[C@H]1COCCN(c2nc3ccccc3s2)C1 | -31.6 |
| CC(NC(=O)Cn1cc(-c2ccccc2)cn1)C1CC1 (centres undefined) | -158 |
| CNS(=O)(=O)CCCN1CCCN(Cc2ccccc2)CC1C (centres undefined) | 59.7 |
| Fc1ccc(Nc2ccc(C3CCN(Cc4ncc[nH]4)CC3)nc2)nc1 | 63.1 |
| c1cc(-c2cnccn2)cc(-c2ccn(CCCN3CCCCC3)n2)c1 | 21.9 |
| CCCn1ccnc1CN1CCc2[nH]cnc2C1Cc1ccccc1 (centres undefined) | 66.5 |
| Cc1ccc(N2CCO[C@H]3CN(C(=O)c4cccc(C)n4)C[C@H]32)nn1 | -46.4 |
| COc1cccc(-c2noc(C3CCN(Cc4ccc(C)cc4)C3)n2)c1 (centres undefined) | -97.2 |
| Cc1ccc(Oc2c(F)cccc2OC[C@@H](N)CC(C)C)cc1 | 65.9 |

| Compound | INHIBITION [%] |
| --- | --- |
| Cc1nnc(NCc2ccccc2Cl)c(C#N)c1C | 6.46 |
| COc1ccsc1C(=O)Nc1cc(CN2CCOCC2)ccc1C | -12.8 |
| Cc1ccc(CN2C[C@@H]3CN(CC4CCOCC4)CCO[C@@H]3C2)s1 | -95.1 |
| CCN(C)c1cc(CNC(=O)CNC(=O)CC2CCCCC2)ccn1 | -24.9 |
| Cc1nccn1CCC1CCCCN1Cc1cnc(N(C)C)nc1 (centres undefined) | 4.12 |
| CN(Cc1ccncn1)C(=O)C1(Oc2ccc(Cl)cc2)CCNCC1 | -74.1 |
| CCOc1ccc(N2CCCN=C2NC(=O)c2ccc(Cl)cc2)cc1 | -71.7 |
| O=C(O)c1cccc2c(Br)cccc12 | -180 |
| CN1CCN(Cc2ccncc2)C(=O)C12CCN(c1nccs1)CC2 | -78.4 |
| CC1(C)CC(N(Cc2cccnc2)Cc2cccnc2)CC(C)(C)N1 | -5.22 |
| CCN(CC)c1ccc(NS(=O)(=O)c2cnn(C)c2)cn1 | -98.6 |
| CC1=C[C@@H](CN2CCN(C)CC2)[C@H](C(C)C)C[C@H]1Cc1nnc(C)o1 | 16.4 |
| COc1cccc(CNCCNS(=O)(=O)Cc2ccccc2)c1 | 55.5 |
| Clc1cccc(Cl)c1CN(CCCN1CCOCC1)Cc1cccnc1 | -6.41 |
| CCC(C)NC(=O)NCCC(=O)N1CCN(c2ccccn2)CC1 (centres undefined) | -15.2 |
| O=C(CSCC1CC1)N1CCCN(c2ccc(F)cc2)CC1 | -42.8 |
| c1cc(-c2c[nH]nc2C2CCCCC2)nc(N2CCCCCC2)n1 | 1.32 |
| CCN(CC)S(=O)(=O)N1CC[C@H](c2ccccc2)[C@@H]2[C@H]1CCCCN2C | 41.2 |
| CC(=O)c1cccc(OCCCC(=O)NCC2CCCN2C)c1 (centres undefined) | 3.79 |
| CN1[C@H](CN2CCCC2)C[C@@H]2CN(Cc3ccoc3)CC[C@@H]21 | 58.5 |
| Clc1ccc(CN2CCC(C3CCN(Cc4cccnc4)CC3)C2)cc1 (centres undefined) | 64.4 |
| Cn1cc(NS(=O)(=O)c2ccc3c(c2)CCCC3)ccc1=O | -133 |
| CCc1ccccc1Nc1noc2c1CN(C(=O)CNC(C)=O)CC2 | 45.1 |
| Cc1ccc(C(=O)NCc2ccnc(C3CCCOC3)n2)s1 (centres undefined) | 53.3 |
| O=C1CCC2(CCCN(C(=O)c3cccnc3)CC2)N1 (centres undefined) | -40.9 |
| OC1(CNCc2ccc(F)c(C(F)(F)F)c2)CCOC1 (centres undefined) | -1.68 |
| Cc1cc(C)c(CNC(=O)N2CCCC2c2cc(C)on2)c(=O)[nH]1 (centres undefined) | -65.3 |
